A selection: hits, their analogues and other compounds. The true share with any hit is near 4.3%.
SW480 rerep = induces DNA re-replication in SW480 colon adenocarcinoma cells | SW480 DNA re-replication, Hoechst DNA content imaging, 48 h | Potency, µM (titrated, usually from 46.1 µM), for the others: at the highest dose re-replication activation, actives largely listed as activators | hit rate 1.8% among 340,000 | AID 624297; also: potency is read from the fitted curve at half-maximal effect; % of control where 0% means no effect; nearly all actives have a fitted effect of over 55% in size
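Image-based DNA-content assay: after two days of treatment, nuclei were labelled with the DNA dye Hoechst and imaged, and hits were compounds raising the count of nuclei showing high fluorescence intensity.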
MCF10A rerep = induces DNA re-replication in MCF 10a normal breast cells; MCF 10A DNA re-replication, Hoechst nuclear intensity, 48 h; Potency, µM (titrated, usually from 46.1 µM), for inactives: top-dose activity, positive = re-replication, actives largely listed as activators; hit rate 2.9% among 350,000; also: potency is read from the fitted curve at half-maximal effect; % of control where 0% means no effect; nearly all actives have a fitted effect of over 50% in size
Giardia killer = Giardia lamblia killing; activity change, % at 7.66 µM, hits read low; AID 540267; Giardia lamblia trophozoite viability; hit rate 0.15% among 340,000; in the data active = activity change below about -80%; inconclusive = between about -30% and that limit;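 also: parasites exposed to compound for two days anaerobically before the ATP read; % is scaled to controls: 0 for no effect and ±100 for the full control effect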
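Giardia lamblia trophozoites (100 cells/well) were incubated with compounds for 48 h at 37 deg C under anaerobic conditions. Viability was read as ATP content by one-step luminescence after 15-30 min at room temperature.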
uPA generation = inhibitors of cell surface uPA generation | cell surface uPA generation assay, qHTS | Potency, µM (series often up to 38.3 µM), without a hit: at the top dose activity change, negative = inhibition, hits mostly inhibitors | hit rate 0.31% among 330,000; active = well fitted inhibition curve with a large enough effect; inconclusive = small, poorly fitted or top-dose-only effect; inactive = no such curve, though single readings can be large or run the other way; tested in mouse RAW 264.7 cells; also: potency is read from the fitted curve at half-maximal effect; % is scaled to controls: 0 for no effect and ±100 for the full control effect; nearly all actives have a fitted effect of over 55% in size
Active calls of the source: *; ? = inconclusive; · = no result given. Unless noted, calls follow the shape of the dose curve; as a rule, active = well fitted activation curve with a large enough effect; inconclusive = small, poorly fitted or top-dose-only effect; inactive = no such curve, though single readings can be large or run the other way.

SMILES | SW480 rerep | MCF10A rerep | Giardia killer | uPA generation
COc1ccc(/C=N\NC(=O)c2ccccc2Br)cc1COc1c(F)c(F)cc(F)c1F | ? | 4.61µM* | 20.9 | ?
Cc1cccc(NC(=S)/N=C(\N)Nc2nc(C)c3cc(C)ccc3n2)c1 | ? | 16.9% | 45.1 | -3.5%
Cc1ccc(Nc2cc(C)nc(NCc3ccccc3)n2)cc1 | ? | 18.4µM* | -4.7 | -1.6%
Fc1ccccc1-c1nnc2n1N=C(c1ccc(OC(F)F)c(OCC3CC3)c1)CS2 | -5.3% | -17.8% | -3.9 | -21.3%
c1cc2[nH]snc2c2nc(C3CC3)nc12 | 19.7% | 20.6µM* | -14.7 | ·
C=CCn1c(=O)[nH]c(=O)c2c(N)c(C(=O)c3ccc(OC)cc3)sc21 | 4.5% | 5.7% | 5.7 | -0.7%
Cc1ccc(C(=O)Nc2cc3ccccc3oc2=O)cc1 | 2.91µM* | 18.4µM* | ? | -15.2%
Cc1ccc(N(C)S(=O)(=O)c2nnc(NC(=O)C3CCCCC3)s2)cc1 | · | · | 0.2 | ·
COc1ccc(C2=Nn3c(nnc3-c3ccccc3C(F)(F)F)SC2)cc1OC1CCOC1 (configuration not stated) | 24.8% | 2.3% | 10.4 | ?
CC(C(=O)O)c1ccc2c(c1)Cc1cccnc1O2 (configuration not stated) | -2.5% | -1.6% | · | ·
O=C(Nc1ccccc1NC(=O)NC1CCCCC1)NC1CCCCC1 | ? | 3.66µM* | -4.3 | ·
Cc1[nH]c(-c2ccc(F)cc2)cc1C(=O)N1CCN(c2ccc(Cl)cc2)CC1 | -2.2% | 5.8µM* | -5.3 | -9.3%
N#CC1=C(N)Oc2ccc3ccccc3c2C1c1cccnc1 (configuration not stated) | 4.61µM* | 1.64µM* | -4.7 | ?
CCCCC(=O)NC(c1ccc(Cl)cc1Cl)c1ccc2cccnc2c1O (configuration not stated) | 1.16µM* | ? | -0.3 | -12.6%
Cc1cc2c(c(/C=C/C(=O)c3ccccc3)c1)OC1(C=C2)Oc2ccccc2C(=O)N1C (configuration not stated) | 3.66µM* | 5.62µM* | -9.1 | -6.2%
S=C(Nc1ccc(Cl)cc1)Nc1ccc2c(c1)OCCO2 | 5.17µM* | 10.6% | 14.0 | ?
N#CC1=C(N)Oc2c(ccc3ccccc23)C1c1cccs1 (configuration not stated) | 0.562µM* | ? | 6.1 | -11.8%
Cc1cc2nc(Sc3c([N+](=O)[O-])nc(C)n3Cc3ccccc3)[nH]c2cc1C | ? | 20.6µM* | 3.2 | -9.4%
Cn1c(=N)c(S(=O)(=O)c2ccc(F)cc2)cc2c(=O)n3ccccc3nc21 | ? | 27.8% | 6.7 | -2.5%
O=C(NC(=S)Nc1ccccn1)c1ccccc1 | -4.7% | -2.1% | 12.3 | ?
O=C(N/N=C/c1cccs1)c1ccc2ccccc2c1 | ? | 23.1µM* | -0.8 | -9.8%
C=CCn1c(=N)c(S(=O)(=O)c2ccc(C)c(C)c2)cc2c(=O)n3ccccc3nc21 | ? | 23.1µM* | 6.9 | -4.2%
S=C(Nc1ccc2c(c1)OCCO2)Nc1ccccc1Cl | -4.7% | 6.7% | -1.3 | -0.6%
Cc1ccc(CN(Cc2ccccc2)C(=S)Nc2ccccc2C)o1 | 26.1% | ? | -13.1 | -7.0%
CCN(CC)S(=O)(=O)c1ccc(/C=C/C(=O)OCC(=O)Nc2cccnc2Cl)cc1 | -34.1% | -5.9% | -22.7 | 14.5%
SMILES | SW480 rerep | MCF10A rerep | Giardia killer | uPA generation
Cc1cccn2c(=O)c3cc(C#N)c(=NC(=O)c4cccs4)n(CCCOC(C)C)c3nc12 | 20.6µM* | ? | 28.5 | -4.8%
Cc1ccc2c(CNCc3ccccc3)cc(=O)oc2c1 | 8.2µM* | 11.6µM* | 19.3 | -15.7%
CCOC(=O)/C=C/C(=O)Nc1ccc(Oc2ccccc2)cc1 | 18.1% | 16.4µM* | -29.2 | -4.7%
Cc1ccc(S(=O)(=O)N2CCCN(C(=O)c3cc4ccccc4[nH]3)CC2)cc1 | 3.8% | ? | 9.9 | -1.3%
O=C(NN1C(=O)/C(=C/c2ccc(O)cc2)SC1=S)c1cccc(O)c1 | -11.2% | -5.7% | 13.7 | -1.7%
CC(c1ccon1)N(C)C(=O)CCc1nnc(C2(c3ccc(Cl)cc3)CCC2)o1 (configuration not stated) | 3.7% | 0.581µM* | -9.2 | -11.1%
COc1ccccc1N(C)S(=O)(=O)c1ccc(C(=O)N(C)Cc2ccc(OC(F)F)cc2)cc1 | ? | 16.8% | 0.1 | -3.5%
COc1cnc(-c2ccccn2)nc1Sc1ccc(Cl)cc1 | 20.6µM* | 14.6µM* | 5.1 | 2.2%
